According to the OligoGym collection:

What follows are sequences tested against SCN4A (assay: pooled miR-30 sensor sort-seq; sequence = guide strand). Conditions: shRNA.
Also: reference of the scale not given here.

Row | Sequence | sensor-assay potency score (higher = more potent)
1 | TACTCCACATTCTTGGACCAGG | -1.18
2 | TAGTCCTGTGTCATGAGGCGGA | -0.484
3 | TTGACCTTGACATTGAGCCAGC | -0.555
4 | TTGAGCACGATGCAGATGGTGA | -0.925
5 | TTGATGCAGTAGTAGAACTTGC | -0.382
6 | TTCAGAACCATCTCTGCTGTGA | 0.403
7 | TTGATGAGCATGTTCAGCGTTG | -0.377
8 | TTGTAGTCAGCTGTGCTGCAGA | -0.246
9 | TGCAGTAGTAGAACTTGCCGGC | 0.0253

Each sequence was assayed against SDHAF1 in the same assay as above. Conditions: shRNA.

Row | Sequence | sensor-assay potency score (higher = more potent)
10 | TCCTTGGACTGTCGCCGTCGTC | -1.69
11 | ATGCTGCCGGAACTCTGCCCGC | -1.77
12 | TGCGCAGCACGTCGGACCGCGG | -1.5
13 | TGTCGCCGTCGTCAGGCTGGGA | -1.53
14 | TCGTGGGGGTTCCTTGGACTGT | -2.02
15 | TGGACTGTCGCCGTCGTCAGGC | -0.932
16 | TACTCGATGCGCAGCACGTCGG | -1.32
17 | ACTGTCGCCGTCGTCAGGCTGG | -1.04
18 | ATGCGCAGCACGTCGGACCGCG | -1.11
19 | TACAGGCTCAGAACCTGCCTCT | -0.402
20 | TTGGACTGTCGCCGTCGTCAGG | -1.17
21 | TCGATGCGCAGCACGTCGGACC | -1.24

Each sequence was assayed against SDR9C7 in the same assay as above. Conditions: shRNA.

Row | Sequence | sensor-assay potency score (higher = more potent)
22 | TTGATGACATCTCTGACTCTGG | 0.0736
23 | TTGCAGTTCTTGAACCAGCGAT | -0.518
24 | TTATGTTTTTTAACTTGTCAGT | -0.963
25 | TTGATGCTTTCGCTCTTGGTGA | -1.21
26 | TTCGCTCTTGGTGACATCCAGT | -0.405
27 | TAACTTGTCAGTATAGATGCGG | -0.0735
28 | TTAGGATGAAATCTGTCACAGG | -0.552
29 | TTGTTCGCCCACTTTGTCCCTC | -0.717
30 | TAGAGCTCACGCCTTATGCTGT | -0.719
31 | ATGCTGTTGATGACATCTCTGA | -0.812
32 | AACTTGTCAGTATAGATGCGGA | -0.682
33 | TTGCCGAGAATGGCTGTCCGAT | -0.982

What follows are sequences tested against SEC11C in the same assay as above. Conditions: shRNA.

Row | Sequence | sensor-assay potency score (higher = more potent)
34 | TTACTCTGTGAACTATTGGAAT | -1.07
35 | ATCTTTTTCATGAACTTTGATT | -1.19
36 | TGAACTATTGGAATGTCTCGTC | 0.149
37 | TGAACTTTGATTACTCTGTGAA | 0.177
38 | TTCAACTTTAAAAACAACTATT | -1.15
39 | TCATGAACTTTGATTACTCTGT | 0.434
40 | TAAAACCTGGTAATAGAGCTGG | -0.222
